Laboratory results published in PubChem BioAssay AID1224865 (Sanford-Burnham Center for Chemical Genomics, 2016).
About 1,100 (0.31%) of roughly 360,000 compounds were called active. Shown is part of a subset that was picked to be rich in actives. Unmarked numbers belong to inactive results. No stated cut-off is given here; in the data, active means activity change above about 30% (passing the limit was not always enough); inactive means the rest.

target: Hepatocyte nuclear factor 4-alpha (Homo sapiens) (UniProt P41235); test: change in binding of human HNF4A to DNA, primary screen, biochemical, fluorescence polarization, FITC-DNA (AID 1224865); settings: 1 h, at 10 µM, active compounds read high
Sequence (P41235 whole entry, looked up): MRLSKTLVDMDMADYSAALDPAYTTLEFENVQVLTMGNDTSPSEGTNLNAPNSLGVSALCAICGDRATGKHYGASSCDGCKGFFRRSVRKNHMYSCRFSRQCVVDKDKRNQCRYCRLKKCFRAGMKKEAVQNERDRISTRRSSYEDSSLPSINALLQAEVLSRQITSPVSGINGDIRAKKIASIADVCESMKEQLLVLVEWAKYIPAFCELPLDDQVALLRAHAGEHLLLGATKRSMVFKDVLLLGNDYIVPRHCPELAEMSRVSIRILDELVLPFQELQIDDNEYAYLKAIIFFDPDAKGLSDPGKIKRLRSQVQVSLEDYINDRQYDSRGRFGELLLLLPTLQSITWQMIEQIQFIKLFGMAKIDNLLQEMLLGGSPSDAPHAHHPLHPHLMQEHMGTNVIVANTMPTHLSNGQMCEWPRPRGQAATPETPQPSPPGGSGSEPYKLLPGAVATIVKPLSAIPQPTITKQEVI

SMILES	activity change
Cc1ccc(S(=O)(=O)c2ccc(Cl)cc2)cc1S(=O)(=O)NC(C(=O)O)C(C)C (configuration not stated)	-3.32%
O=C(Nc1ccncc1)c1cc(-c2ccccn2)nc2ccc(Br)cc12	43.9% (active)
Clc1cccc(Cc2c(-c3cccc(Cl)c3)nc3ccc(Cl)cn23)c1	8.89%
NNc1cccc(C=Cc2ccccc2)cc1=O	37.5% (active)
O=[N+]([O-])c1ccc(N=NNc2ccc([N+](=O)[O-])cc2)cc1	54.8% (active)
O=C(Nc1cc(Cl)ccc1N1CCOCC1)c1ccc(N2CCCC2=O)cc1	-2.01%
N#CCCN1CCN(S(=O)(=O)c2ccc(S(=O)(=O)NC3CCCCC3)cc2)CC1	0.96%
O=C(Nc1ccccc1)c1ccccc1Br	-2.18%
CC(=O)Nc1ccc(S(=O)(=O)N2CCC(C(=O)NC3CC3)CC2)cc1	-2.11%
COCCCn1c(=O)/c(=C/c2ccccc2OC(C)C)s/c1=C(\C#N)C(=O)Nc1ccc(C(=O)O)cc1	21.5%
COc1cc(NS(=O)(=O)c2ccc(NC(=O)c3ccc(S(=O)(=O)N4CCCCC4)cc3)cc2)ncn1	-0.94%
Cc1cccn2c(=O)c(C=O)c(Nc3ccc(S(N)(=O)=O)cc3)nc12	-2.3%
COc1ccc(Cn2cccc(NC(=O)Nc3ccc(C#N)cc3)c2=O)cc1	-3.37%
CCOC(=O)/C(C#N)=C\c1c(C)cc(C)c(COC(C)=O)c1C	2.55%
COc1cc(=O)[nH]c(=O)n1C(=O)Cc1ccccc1	2.22%
CCCn1nc(C(=O)N2CCCc3ccccc32)c2ccccc2c1=O	0.42%
Cc1noc(C)c1S(=O)(=O)Nc1ccc(C(=O)N2CCN(c3ccc(F)cc3)CC2)cc1	1.2%
CCCNC(=O)c1cc(C2CCCCN2S(=O)(=O)c2cn(C)cn2)on1 (configuration not stated)	-2.31%
Cc1ccc2nc(-c3cccnc3)c(NC3CCCC3)n2c1	6.3%
CCc1ccc(NC(=O)CC2C(=O)NCCN2C(=S)Nc2ccccc2)cc1 (configuration not stated)	1.59%
Cc1ccc(S(=O)(=O)N2CCC(C)CC2)cc1C(=O)NCc1ccccn1	0.82%
N[C@@H](Cc1ccccc1)C(=O)N1CCOCC1	2.36%
Cc1nc(SCC(=O)N2CC(=O)Nc3ccccc32)c2c(C)c(C)sc2n1	-0.27%
O=C(COC(=O)c1ccc(F)c(S(=O)(=O)N2CCOCC2)c1)NCc1ccc2c(c1)OCO2	2.9%

SMILES	activity change
CCn1nnc(NC(=O)c2c(OC)cccc2OC)n1	0.86%
C[C@@H]1CN([C@H](C)CO)C(=O)c2cc(Br)cnc2O[C@@H]1CN(C)Cc1cncnc1	3.08%
CN1C(=O)C(CC(N)=O)N(NC(=O)c2ccc(Cl)cc2)C1=S (configuration not stated)	-1.5%
O=C(Cn1nnc(-c2ccc(CN3CCOCC3)cc2)n1)NC1CCCCC1	4.12%
COc1ccc(-c2cc(C(F)(F)F)nc(S(C)(=O)=O)n2)cc1OC	-0.66%
Cc1cccc(C)c1NC(=O)C(c1cccc2ccccc12)n1c(=O)c(-c2ccco2)nc2ccccc21 (configuration not stated)	32.4%
Cc1ccc(-c2csc(NC(=O)Cn3[nH]c(=O)c4ccccc4c3=O)n2)cc1	50% (active)
CCOc1ccc(Oc2nc(C)cc(OC)n2)nn1	0.35%
COc1cc(N=Cc2c(O)c3ccccc3oc2=O)c(OC)cc1Cl	98.2% (active)
CCc1ccc2oc(=O)cc(CN3CCCCC3C)c2c1 (configuration not stated)	39.9% (active)
O=C(NN1C(=O)C2C3C=CC(C3)C2C1=O)c1ccco1 (configuration not stated)	1.06%
COc1ccc(C(=O)N2CCCCC2c2cc(C(=O)Nc3ccc(F)c(Cl)c3)no2)cc1 (configuration not stated)	-0.55%
C#CCOCCOCCOCCNc1nc(N2CCN(C(=O)C([C@@H](C)O)n3cc([C@@H](N)CCCCN)nn3)CC2)nc(N2CCN(C(=O)[C@H](CCCCN)n3cc(CN)nn3)CC2)n1 (some centres not stated)	59.9% (active)
O=C(NCc1ccccc1)C1CNCC(C(=O)NCc2ccccc2)C1 (configuration not stated)	-1.7%
O=C(COC(=O)/C=C/c1cccc(Cl)c1)NCCc1ccccc1	1.96%
COc1cccc(/C=C/C(=O)OCC(=O)N2CCCc3ccccc32)c1	-0.26%
COc1ccccc1CCNC(=O)CN1C(=O)NC2(CCCC2)C1=O	1.6%
Oc1ccc(/C=N/N(Cc2ccccc2)c2ccccc2)cc1	-0.08%
Cc1ccc(CC2S/C(=C(/C#N)C(=O)N3CCOCC3)N(c3ccccc3)C2=O)cc1 (configuration not stated)	0.2%
Cc1ccc(CNC(=O)c2ccc(CS(=O)Cc3cccc(Cl)c3)o2)cc1 (configuration not stated)	1.72%
CCn1c(SCC(=O)Nc2ccc3c(c2)OCCO3)nc2c(c1=O)SC(C)C2 (configuration not stated)	1.48%
O=C(O)C1CCC(CNS(=O)(=O)c2ccc(Br)cc2)CC1 (configuration not stated)	1.62%
Cn1c2ccccc2c2cc(/C=C(\NC(=O)c3ccccc3)C(=O)NCC(=O)O)ccc21	43.6% (active)
